Assay results: PubChem BioAssay (EPA / NIEHS)
Records with an inconclusive call do not appear. The source made the active and inactive calls. Rule for the calls: active = hit-call score of the fitted dose curve at least 0.9, where 1 is the maximum; inconclusive = response in the unintended direction; inactive = score below 0.9.

Assay: ATG_XTT_Cytotoxicity_XSP2: Cytotoxicity Assessment in the Attagene TRANS-FACTORIAL Multi-Species (XSP2) HepG2 Assay (AID 2283837)
Summary of the method: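 HepG2 cells, transiently transfected with multiple reporter constructs, exposed to chemical for 24 h. Cell number assessed with XTT fluorescence read-out; loss of signal fitted relative to DMSO.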

Row | SMILES | outcome
1 | O=c1c(-c2ccc(O)cc2)coc2cc(O)cc(O)c12 | inactive
2 | CC1(C)NC(=O)N(c2ccc([N+](=O)[O-])c(C(F)(F)F)c2)C1=O | inactive
